# High-throughput results as filed in PubChem.
# Most compounds without a hit are left out; they make up all but 9.4% or so of the library.
# AMA1-RON2 inh: disrupts binding of P. falciparum AMA1 to RON2; hit rate 0.2% among 360,000; Potency, µM (series often up to 58.2 µM), inactives show at the highest dose activity change, negative = inhibition, most hits filed as inhibitors; AlphaScreen AMA1-biotinylated RON2 peptide binding;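 also: 0% = vehicle wells and -100% = peptide control; nearly all actives have a fitted effect of over 45% in size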
#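 AMA1 (3D7) with his tag at 25 nM final met compounds first, then biotinylated RON2 peptide at 25 nM; detection used donor plus acceptor beads, 10 µg/mL apiece, read by AlphaScreen after 30 min at room temperature.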
# SARS PLP yeast: blocks SARS-CoV papain-like protease in a yeast assay; S. cerevisiae expressing SARS-CoV PLpro, growth rescue; Potency, µM (titrated, usually from 32.9 µM), for inactives: top-dose activity, positive = growth rescue, usual class: activators; hit rate 0.19% among 330,000; AID 485353; calls by dose curve; also: 0% is about no effect; nearly all actives have a fitted effect of over 55% in size
# Pf growth 48h: P. falciparum growth inhibition at 48 hours (one generation). P. falciparum luciferase growth in erythrocytes, 48 h. Potency, µM (top dose mostly 28.7 µM), for inactives: at the highest dose activity change, negative = inhibition, most hits filed as inhibitors. hit rate 5.9% among 310,000. AID 504832; also: % is scaled to controls: 0 for no effect and ±100 for the full control effect
#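 Erythrocytes infected with P. falciparum carrying an integrated firefly luciferase reporter (2% hematocrit, 0.1% parasitemia final) were exposed to compounds in RPMI 1640 with 0.5% Albumax at 37 C, 5% CO2. Growth inhibition was scored as reduced luminescence.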
# Pf growth 96h: P. falciparum growth inhibition at 96 hours. P. falciparum luciferase reporter growth, 96 h. Potency, µM (series often up to 28.7 µM), for the others: top-dose activity change, negative = inhibition, hits mostly inhibitors. hit rate 6.9% among 320,000. AID 504834; also: % is scaled to controls: 0 for no effect and ±100 for the full control effect
#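 96 h incubation, 37 C, 5% CO2, of luciferase-reporter P. falciparum-infected RBCs (2% hematocrit, 0.05% parasitemia final) with test compounds; endpoint luminescence.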
# * marks the source's active call; other numbers are inactive results; ? = inconclusive; . = no result shown; [ ] = remark or other dose. Unless noted, calls follow the shape of the dose curve; as a rule, active = well fitted curve in the direction sought with a large enough effect; inconclusive = small, poorly fitted or top-dose-only effect, or another doubt; inactive = no such curve, though single readings can be large; an effect the other way counts as inactive or inconclusive. Potency is read from the fitted curve at half-maximal effect.
SMILES,AMA1-RON2 inh,SARS PLP yeast,Pf growth 48h,Pf growth 96h
COc1cccc(C(=O)Nc2nc(-c3ccncc3)cs2)c1,9.6%,-2.5%,30.1%,-24.0%
COCCNC(=O)c1ccccc1NC(=O)Nc1ccccc1,-1.9%,0.2%,30.3%,7.38µM*
O=c1[nH]c(-c2ccncc2)nc2ccccc12,-13.1%,-9.2%,32.9%,7.38µM*
Cn1cccc1C(=O)NCC1COc2ccccc2O1 (stereo not drawn),-0.6%,-1.6%,110.9%,190.5%
Cc1ccc(C2=NC(=O)/C(=C/c3cc(O)c(O)c(Br)c3)S2)cc1,?,6.31µM*,10.4µM*,35.2%
CCn1cc(C(=O)NCCCOC)c(=O)c2cc(S(=O)(=O)N3CCC(C)CC3)ccc21,-2.8%,-5.2%,-11.7%,-28.0%
COc1ccccc1CCNC(=O)C(=O)NCCC1CCCCN1S(=O)(=O)c1ccccc1 (stereo not drawn),-0.8%,-1.3%,49.8%,82.2%
Cc1cc(C(=O)Nc2cc(C)n(Cc3ccc(Cl)cc3)n2)no1,-2.3%,-13.3%,0.928µM*,?
O=C(NCCc1ccccc1)C(=O)c1c(-c2ccccc2)[nH]c2ccccc12,-14.1%,9.4%,-29.1%,5.22µM*
Cc1ccc(S(=O)(=O)N2CCN(C(=O)COc3ccc(Br)cc3)CC2)cc1,7.0%[11.6 µM],-1.4%,13.1µM*,?
Cc1cccn2c(=O)c3cc(C(=O)NCC4CCCO4)c(=N)n(CCc4ccccc4)c3nc12 (stereo not drawn),-1.3%,-0.4%,4.65µM*,?
N#Cc1ccccc1NC(=O)Nc1ccccc1,0.0%,0.0%,8.7%,51.1%
CCN(CC)S(=O)(=O)c1ccc(N2CCOCC2)c(NC(=O)c2cnccn2)c1,11.0%,7.4%,8.28µM*,11.7µM*
Cc1ccc(NC(=O)C2CCCN2C(=O)OCc2ccccc2)c(C)c1 (stereo not drawn),-6.8%,-2.4%,0.3%,-0.6%
O=c1cc(O)c(-c2ccc(Cl)c(Cl)c2)c(Cl)[nH]1,5.6%,2.6%,-0.9%,0.1%
CCN(CC)C(=O)CN(c1cc2c(cc1OC)oc1ccccc12)S(=O)(=O)c1ccccc1,-7.3%,.,9.28µM*,10.4µM*
Cc1oc2ccccc2c1CC(=O)NCCCN(C)C,-8.4%,-0.9%,2.08µM*,5.2%
COc1cc2c(cc1OC)CN(C(=O)c1oc3ccccc3c1C)CC2,-21.5%,-0.6%,-17.3%,15.8%
COc1cc(OC)cc(C(=O)Nc2ccc(S(=O)(=O)Nc3cc(C)nc(C)n3)cc2)c1,.,0.0%,0.1%,.
O=C(Nc1ccncc1)C1CC(=O)N(c2ccc(F)cc2)C1 (stereo not drawn),0.7%,-3.6%,5.7%,11.4%
CCN1CCN(C(c2ccccc2OC)c2nnnn2C2CCCCC2)CC1 (stereo not drawn),4.6%,4.6%,-22.9%,14.4%
Cc1ccccc1NC(=S)NC(C)C(c1cccs1)N1CCOCC1 (stereo not drawn),-1.1%,3.3%,?,?
OCC1(Cc2cccc(Cl)c2)CCCN(Cc2cnn(-c3ccccc3)c2)C1 (stereo not drawn),-6.7%,-0.4%,8.28µM*,-8.4%
COc1ccc(CCNC(=O)c2ccc(Cl)cc2)cc1OC,40.5%,-0.1%,0.5%,?
COc1ccc(/C=N/NC(=S)Nc2ccccc2)cc1COc1ccccc1F,.,2.4%,-23.6%,?
SMILES,AMA1-RON2 inh,SARS PLP yeast,Pf growth 48h,Pf growth 96h
CN(C(=O)c1cccs1)C1(C)CCS(=O)(=O)C1 (stereo not drawn),10.8%,1.0%,21.6%,10.4µM*
CC(C)c1nc(SCC(=O)N2CCCC2)c2c(=O)n(C)c(=O)n(C)c2n1,35.6%,.,.,.
N#Cc1ccc(N2CCCNCC2)nc1,17.2%,-1.5%,3.0%,-0.6%
CN=Cc1nc(-c2ccccc2)oc1O,-5.1%,-30.1%,157.0%,193.4%
C=CCn1c(O)c(C(C)=Nc2ccc(N(CC)CC)cc2)c(=O)[nH]c1=O,0.2%,2.8%,?,?
COc1ccccc1CN(Cc1cc2c(C)ccc(C)c2[nH]c1=O)Cc1nnnn1Cc1ccco1,-9.5%,0.3%,4.65µM*,.
Cc1cn([C@@H](CCCCNC(=O)OC(C)(C)C)C(=O)NCCCCCCCCCCC(=O)N2CCN(C(=O)OC(C)(C)C)CC2)nn1,-6.4%,0.1%,2.62µM*,5.22µM*
CN(C)CC(C)(C)CNS(=O)(=O)c1cccc(Cl)c1Cl,-1.8%,1.6%,.,19.9%
COc1ccc([N+](=O)[O-])cc1/C=N/NC(=O)CNC(=O)c1cccc(F)c1,62.1%,25.2%,26.4%,1.85µM*
CC(=O)SC1CC(=O)N(c2ccc(C(C)(C)C)cc2)C1=O (stereo not drawn),11.1%,-7.2%,23.6%,36.0%
Cc1ccccc1NC(=O)C1Cc2ccccc2CN1C(=O)OCc1ccccc1 (stereo not drawn),-6.4%,5.6%,-22.5%,13.1µM*
CCOC(=O)c1[nH]c2ccc(OC)cc2c1NC(=O)CN1CCc2ccccc2C1,12.9%,-12.6%,?,11.7µM*
Cc1ccc(C)c(NC(=O)COc2coc(CN3CCc4ccccc43)cc2=O)c1,-11.2%,-2.1%,?,?
C[C@H](C(=O)O)c1n[nH]c(=O)c2ccccc12,-3.2%,1.1%,-0.6%,-11.9%
c1ccc(-c2csc(N3CCN(c4ccccn4)CC3)n2)cc1,-15.3%,-13.5%,73.3%,.
CCCc1cc(=O)oc2cc(C)cc(OCC(=O)NCCN3CCOCC3)c12,-11.3%,-6.5%,-16.9%,?
COC(=O)c1cc2c(C)c(C)c3ccccn3c-2c1C(=O)OC,-4.5%,18.1%[6.58 µM],.,13.1µM*
CN=C1SC(C(=O)Nc2ccccc2Cl)CC(=O)N1c1ccc(OC(F)(F)Cl)cc1 (stereo not drawn),-2.3%,1.9%,10.4µM*,0.0%
Cc1cc(NCc2ccccn2)n2c(nc3ccccc32)c1C#N,8.6%,-1.0%,?,89.3%
Cc1cnc(NC(=O)c2ccc(-c3ccc([N+](=O)[O-])cc3)o2)s1,75.0%,-4.2%,?,6.57µM*
CN1CCC(N(C)S(=O)(=O)c2ccc(NC(=O)c3ccc(S(=O)(=O)N(C)C)cc3)cc2)CC1,-1.8%,-0.8%,.,.
Cc1cc(C2=CC(C)(c3cc(C)oc3C)Nc3nc(C(F)(F)F)nn32)c(C)o1 (stereo not drawn),.,-2.3%,9.28µM*,2.4%
CCCCn1c(N)c(N(Cc2ccccc2OC)C(=O)COc2ccccc2OC)c(=O)[nH]c1=O,3.9%,-3.5%,?,?
CNC(=O)CSc1nnc(-c2ccccn2)n1Cc1ccco1,-11.3%,0.7%,12.5%,5.5%
CN(C)c1ccc(C(=S)N2CCCCC2)cc1Br,-29.4%,0.0%,3.9%,20.0%
O=C(CNC(=O)c1ccccc1)NCCCSc1ccccc1,19.9%,-7.7%,.,.
CC(C)(CO)NCc1c(OCc2ccc(Cl)cc2)ccc2ccccc12,0.2%,1.2%,?,4.15µM*
CCCC(=O)N(CCN1CCOCC1)c1nc2c(OC)ccc(C)c2s1,-7.0%,-3.4%,-5.3%,29.8%
Cc1ccc2nc(N(CCCN(C)C)C(=O)CCc3ccccc3)sc2c1,-26.9%,-27.8%,?,?
Cc1ccc(C(=O)N/C(=C\c2cccs2)C(=O)NC2CCCCC2)cc1,-8.0%,-13.7%,.,4.15µM*
